From the supplement of paper PMC10646978
± gives the standard deviation.

Key:
Conditions in all cases: modulator concentration 10 µM
[1] = system: RAW-Dual (murine macrophage reporter line); assay: NF-kB reporter (SEAP) activity fold change vs agonist alone; higher = enhanced NF-kB activity
Summary of the method: (§1)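 Compound reached 10 μM final in each well by pin transfer, onto RAW-Dual murine macrophage reporter cells seeded at 50 000 per well in 384-well plates. After 1 hour at 37 °C, the cells were stimulated overnight with a PRR agonist. SEAP in the supernatant was read with QUANTI-Blue at 620 nm absorbance for NF-κB, and Lucia luciferase was read with QUANTI-Luc luminescence for IRF. Each signal was turned into fold change against the mean agonist-only control on the same plate, and two replicate plates were averaged with propagated errors.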

[2] = system: RAW-Dual (murine macrophage reporter line); assay: IRF reporter (Lucia luciferase) activity fold change vs agonist alone; higher = enhanced IRF activity
Summary of the method: as §1

[3] = system: RAW-Dual (murine macrophage reporter line); assay: viability score (confluency relative to resting cells, overnight) (fraction); higher = more viable, active = viable (0.7 or more)
Summary of the method: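 A compound met the cutoff when both of two confluency masks exceeded 70% of resting cells. Those masks were made with IncuCyte software from IncuCyte images of RAW-Dual macrophages treated overnight at 10 μM final. This is the basis of the viability score, which is confluency relative to resting cells.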

[4] = agonist: CpG ODN 1826 0.5 ug/mL

Compound	NF-kB reporter [1, 4]	NF-kB reporter ([1]; agonist: LPS 0.1 ug/mL)	NF-kB reporter ([1]; agonist: MPLA […])	IRF reporter ([2]; agonist: 3'3'-cGAMP 10 ug/mL)	IRF reporter ([2]; agonist: LPS 0.1 ug/mL)	IRF reporter ([2]; agonist: MPLA […])	viability score [3]
Cl.OC(CCCN1CCCCC1)(c1ccccc1)c1ccccc1	0.856 ± 0.037	0.895 ± 0.088	0.982 ± 0.061	1.63 ± 0.092	1.1 ± 0.3	1.08 ± 0.47	0.998 (active)
CCOc1ccccc1OCCOCCOc1ccc(Br)cc1Cl	0.905 ± 0.051	0.9 ± 0.13	1.22 ± 0.044	0.876 ± 0.034	0.979 ± 0.088	1.02 ± 0.12	0.992 (active)
O=C(c1cc2ccccc2o1)N1CC(N2C(=O)CCC2=O)C1	0.894 ± 0.054	0.957 ± 0.076	1.05 ± 0.066	1.03 ± 0.055	1.32 ± 0.26	1.44 ± 0.38	0.985 (active)
CN(C)[C@@H](CCOc1cccc2ccccc12)c1ccccc1.Cl	0.603 ± 0.11	1.01 ± 0.17	0.66 ± 0.044	0.47 ± 0.015	1.25 ± 0.11	0.854 ± 0.068	0.178 (inactive)
Cc1ccc(-n2ncc3c(SCC(=O)NC(C)(C)C)ncnc32)c(C)c1	1.01 ± 0.082	1.16 ± 0.1	1.05 ± 0.047	0.644 ± 0.026	0.95 ± 0.048	1.22 ± 0.18	0.996 (active)
CC1CN(C2=NC(=O)C(=Cc3ccc(-c4ccccc4Cl)o3)S2)CC(C)O1 (stereo not drawn)	0.495 ± 0.054	0.841 ± 0.053	0.943 ± 0.089	0.813 ± 0.053	1.34 ± 0.12	1.44 ± 0.15	1.02 (active)
Cc1c(OCc2ccc(Cl)cc2)ccc2c(C(F)(F)F)cc(=O)oc12	0.758 ± 0.059	0.94 ± 0.048	1.11 ± 0.17	0.802 ± 0.042	1.06 ± 0.062	1.07 ± 0.094	1.02 (active)
Nc1ccc(S(N)(=O)=O)cc1	1.1 ± 0.094	0.993 ± 0.069	1 ± 0.088	1.22 ± 0.27	0.933 ± 0.038	0.904 ± 0.072	0.994 (active)
CNCC[C@H](Oc1cccc2ccccc12)c1cccs1	0.087 ± 0.0072	0.8 ± 0.08	1.08 ± 0.058	0.262 ± 0.019	1.02 ± 0.2	1.01 ± 0.27	0.333 (inactive)
O=C(O[C@H]1C[C@H]2CC3C[C@@H](C1)N2CC3=O)c1c[nH]c2ccccc12	0.524 ± 0.055	0.598 ± 0.1	0.693 ± 0.03	0.92 ± 0.051	0.909 ± 0.03	0.912 ± 0.084	0.998 (active)
CC(Oc1ccc(Cl)cc1)C(=O)NCc1cccnc1 (stereo not drawn)	1.2 ± 0.11	0.981 ± 0.12	0.989 ± 0.096	1.05 ± 0.026	1.31 ± 0.17	1.17 ± 0.12	1.01 (active)
CC(=O)N1CC(C(=O)Nc2cccc(Br)c2)C1	1.11 ± 0.063	1.05 ± 0.08	0.963 ± 0.031	0.932 ± 0.034	1.05 ± 0.062	0.971 ± 0.11	0.998 (active)
COc1ccc2ccccc2c1-c1nnc2ccc(C(F)(F)F)cn12	0.87 ± 0.1	0.997 ± 0.056	0.854 ± 0.089	0.992 ± 0.036	1.37 ± 0.18	1.07 ± 0.2	1.01 (active)
O=c1c2ccccc2n(Cc2nc(-c3ccc(F)c(F)c3)no2)c(=O)n1C1CC1	0.84 ± 0.076	1.21 ± 0.096	0.923 ± 0.11	0.995 ± 0.074	1.04 ± 0.074	1.07 ± 0.15	0.971 (active)
